These results are taken from PubChem BioAssay.

Structures are written as SMILES. Values joined by “and” are separate entries in the source; they are usually repeats but may differ in a detail not shown here. Equal values may be shown once. For part of these data: Results with a measured potency or affinity are listed apart. Active and inactive are the calls of the source. Unless noted, no rule for the calls is given here.

Test [1] can be described thus: blockers of polyQ-driven CASP3 activation – cell-based (AID 1583). The following applies: polyglutamine-induced caspase-3 activation, cell assay; stronger effect = higher value;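 tested at 10 µM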.
Test [2] can be described thus: yeast 75Q aggregation reduction – 75Q-TubU reporter (AID 1593). The following applies: Yeast 75Q polyglutamine aggregation reporter.
Test [3] can be described thus: restoration of touch response, mutant HTT neurons – whole organism, C. elegans mechanosensory neurons, N-terminal huntingtin (AID 1599). The following applies: C. elegans polyQ-huntingtin mechanosensory neurons, stronger effect = higher value.
A short description of test [4]: blockers of cytochrome c efflux from mitochondria – biochemical, purified mitochondria (AID 1603).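 Also: mouse liver mitochondria challenged with calcium chloride; signal normalized to the plate average as 100%.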 The following applies: stronger effect = lower value.
Test [5] is described as follows: polyglutamine aggregate formation blockers (AID 1604). The following applies: polyglutamine-induced protein aggregation inhibition assay; stronger effect = higher value; tested at 2.5 µM.
The nature of test [6]: glutamate transport activators, MN-1 cells, MN-1 cell line (AID 1612).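 Also: tested at 1 µM final; 0% = mean of DMSO vehicle wells on each plate; positive means more glutamate uptake than control and negative means less.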 The following applies: MN-1 motor neuron cells, stronger effect = higher value.
The nature of test [7]: 75Q-TubH aggregate inhibition, S. cerevisiae, yeast (AID 1616). The following applies: S. cerevisiae 75Q-TubH polyglutamine aggregation suppression; stronger effect = higher value.
Test [8] can be described thus: compounds altering viability of human ES cells (AID 493140).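 Also: cells exposed to compounds for four days before counting.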 The following applies: human embryonic stem cell survival screen; stronger effect = higher value.
A short description of test [9]: signal quenchers or enhancers, Cy5 substrate/SSB – biochemical, NIH Clinical Collection, E. coli SSB, artefact control for HCV NS3 helicase inhibitor project (AID 743268). The following applies: Cy5-oligo bound E. coli SSB, fluorescence interference.
Test [10] concerns Hepatitis C virus NS3 helicase. Put plainly: blockers of NS3h binding to DNA – biochemical, fluorescence polarization, NIH Clinical Collection, primary screen (AID 743270). The following applies: NS3 helicase binding to Cy5-dT15 DNA, stronger effect = higher value, concentration not given here. Background: In fluorescence polarisation assays a small probe gives low polarisation when free and higher when bound to something large.

For test [11], the target named is Single-stranded DNA-binding protein (Escherichia coli (strain K12)) (UniProt P0AGE0). Kind of test: SSB-ssDNA binding inhibitors – biochemical, fluorescence polarization, NIH Clinical Collection, counter-screen for HCV NS3 helicase inhibitor project (AID 743271; in the data active = inhibition above about 28%). To be noted: E. coli SSB-DNA binding, stronger effect = higher value, concentration not given here.
A short description of test [12]: compounds distorting NS3 helicase fluorescence signal – biochemical, NIH Clinical Collection, artefact control for HCV NS3 helicase inhibitor project (AID 743272).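 Also: HCV NS3 helicase with a Cy5 labelled single stranded DNA probe.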 The following applies: fluorescence interference counterscreen, HCV NS3 helicase assay; stronger effect = lower value. In general terms: Counterscreens check selectivity or assay interference.
Test [13] in a line: modulation of C. elegans fzo-1 (AID 1259413).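 Also: fzo-1 mutant C. elegans worms in liquid wells.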 The following applies: C. elegans fzo-1 modulator screen, mean read-out; stronger effect = higher value.
Test [14] addresses Mitogen-activated protein kinase 7 (Homo sapiens) (UniProt Q13164). Kind of test: Gal4-ERK5 driven luciferase induction – cell-based, HTS, primary screen (AID 1508626;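 active = luciferase signal above three times the same-plate solvent-only control wells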;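 also: luciferase driven by Gal4-ERK5 fusion binding five Gal4 sites before minimal TATA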). The following applies: HeLa Gal4-ERK5 transactivation, 18 h, at 5 µM, stronger effect = higher value.
For test [15], the system named is R275C/beta1. Put plainly: BK channel mutant inhibitors and activators – cell-based, U2OS BacMam, thallium flux, beta subunits, selectivity assay, profiling panel (AID 1259406;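 active = thallium flux through the channel raised or lowered by more than 3 SD from vehicle-only wells, actives on both sides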;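 also: initial slope of Thallos dye fluorescence rise after thallium is added; log ratio against the mean of 0.3% DMSO vehicle wells on the same plate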). The following applies: U2OS BacMam BK variants, at 30 µM.
Test [16] has as its system R275C/beta2Delta. Described as above. To be noted: U2OS BacMam BK variants, at 30 µM.
The subject of test [17] is R275C/beta4. Described as above. To be noted: U2OS BacMam BK variants, at 30 µM.
Test [18] relates to R275C/Slo1WT/beta2. The description is as above. The following applies: U2OS BacMam BK variants, at 30 µM.
Test [19] is described as follows: galactose survival enhancers in mitochondrial complex I cybrids – cell-based, galactose medium, ATP luminescence, primary screen (AID 1645843;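 active = z-score of at least 1.8 in each of two replicates, scored against plate mean and spread of sample wells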;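 also: positive z means more ATP and so rescue of galactose-driven cybrid death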). The following applies: complex I mutant cybrid cells, 72 h, stronger effect = higher value.
The nature of test [20]: growth inhibition, single agents and combos, ICB984, cell-based, cisplatin or BGB combos, synergistic combos for chromothripsis tumors (AID 1671451).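 Also: cells exposed for 96 hours before readout; 0% = vehicle DMSO and 100% = killing by high DMSO.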 To be noted: ICB984 medulloblastoma cells, drug combinations, stronger effect = higher value.
Setting [21] is: measured here: 5 uM single agent, at 5 µM.

Chain of Mitogen-activated protein kinase 7 (Homo sapiens) (Q13164 whole entry, looked up, the tested form may be a part): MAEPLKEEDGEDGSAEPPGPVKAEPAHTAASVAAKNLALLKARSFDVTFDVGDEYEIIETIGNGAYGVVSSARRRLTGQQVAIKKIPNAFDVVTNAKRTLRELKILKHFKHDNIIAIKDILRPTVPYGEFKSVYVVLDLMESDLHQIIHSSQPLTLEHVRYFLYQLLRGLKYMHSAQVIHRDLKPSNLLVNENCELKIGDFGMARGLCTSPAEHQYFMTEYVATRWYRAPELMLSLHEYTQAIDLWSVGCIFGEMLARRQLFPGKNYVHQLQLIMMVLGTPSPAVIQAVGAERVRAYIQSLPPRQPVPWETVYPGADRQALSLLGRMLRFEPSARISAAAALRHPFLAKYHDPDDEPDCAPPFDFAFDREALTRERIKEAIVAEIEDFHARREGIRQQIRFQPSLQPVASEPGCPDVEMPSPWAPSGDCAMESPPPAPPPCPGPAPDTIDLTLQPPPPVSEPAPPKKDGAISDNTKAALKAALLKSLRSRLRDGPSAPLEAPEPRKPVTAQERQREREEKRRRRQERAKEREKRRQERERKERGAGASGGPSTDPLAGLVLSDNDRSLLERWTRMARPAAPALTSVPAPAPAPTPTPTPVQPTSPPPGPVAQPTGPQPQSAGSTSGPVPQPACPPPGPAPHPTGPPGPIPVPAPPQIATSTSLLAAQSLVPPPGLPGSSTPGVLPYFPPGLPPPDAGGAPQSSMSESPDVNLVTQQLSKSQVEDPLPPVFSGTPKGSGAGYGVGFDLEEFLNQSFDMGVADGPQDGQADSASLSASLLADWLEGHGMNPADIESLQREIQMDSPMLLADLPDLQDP

By inhibition is commonly meant the change of the read-out against control, counted positive when it falls. Take `CC1=C(/C=C/C(C)=C/C=C/C(C)=C/C(=O)O)C(C)(C)CCC1`: the inhibition was 16% in [1], 1.36% (inactive) in test [10] and 2.57% (inactive) in test [11]. The molecule also came in with a score in [2] of 0.91. This molecule also displayed a rescue above control in test [3] of 3.71. The cytochrome c release ratio in test [4] was 3.67. Besides, in test [5], the inhibition of aggregation was 19.4%. The glutamate uptake change in test [6] is -29.4%. For the same molecule, in [7], the aggregation suppression score is 0.795. In addition, the survival in test [8] was 12.6 (inactive) and 136 (inactive). Besides, the fluorescence ratio in [9] was 1.02 (inactive); in [12] it was 0.87 (inactive). Moreover, the mean signal in test [13] was 223 (inactive). Also, the luciferase signal in [14] was 20 AU (inactive). For the same molecule, the log fold change Tl+ flux is 0.0531 (inactive) in test [15], 0.0707 (inactive) in test [16], -0.0336 (inactive) in test [17] and -0.0605 (inactive) in test [18].

`NNC(=O)c1ccncc1`: the inhibition was -15% in test [1], -2.27% (inactive) in test [10] and 3.34% (inactive) in [11]. For the same molecule, in [2], the score is 1.32. The same molecule registered a rescue above control in test [3] of -6.58. Moreover, the cytochrome c release ratio in [4] came out at 1.2. The inhibition of aggregation in test [5] amounted to 30.1%. Moreover, the glutamate uptake change in [6] was -15.1%. For the same molecule, the aggregation suppression score in [7] is 1.6. Further, the survival in test [8] was 30.9 (inactive). Further, the fluorescence ratio was 1.01 (inactive) in test [9] and 0.93 (inactive) in test [12]. Besides, the mean signal in test [13] is 247 (inactive). In addition, the luciferase signal in test [14] is 36 AU (inactive). Also, the z-score in test [19] was 0.55 (inactive) and 0.315 (inactive). Besides, the log fold change Tl+ flux was -0.00353 (inactive) in test [15], 0.0339 (inactive) in test [16], 0.0039 (inactive) in [17] and -0.0323 (inactive) in [18].

Turning to `CS(=O)(=O)OCCCCOS(C)(=O)=O`, the inhibition is 27.2% in test [1]; -12.3% (inactive) in [10]; -0.48% (inactive) in [11]; -15.4% and -25.1% in test [20] (BGB IC20 combo, at 0.005 µM); -13.7% and -14% in [20] (BGB IC40 combo, at 0.005 µM); -7.43% and 3.18% in [20] (BGB IC40 combo, at 0.05 µM). Besides, the inhibition in [20] (at 0.5 µM) was -25.5% (inactive) and -7% (inactive); in [20] (cisplatin combo, at 0.05 µM), -11.3% and 3.18%; in test [20] (cisplatin combo, at 0.5 µM), -9.08% and -3.26%; in test [20] (cisplatin combo, at 5 µM), -50.4% and -16.4%; in test [20] (setting [21]), -29.1% and 6.4%. For the same molecule, in test [2], the score came to 1.46. This molecule displayed a rescue above control in test [3] of -1.18. Besides, the cytochrome c release ratio in test [4] was determined as 0.62. Besides, the inhibition of aggregation in [5] came to 54%. Also, the glutamate uptake change in test [6] is 14.5%. This molecule had an aggregation suppression score in test [7] of 1.4. Moreover, the fluorescence ratio is 1.02 (inactive) in test [9] and 0.92 (inactive) in test [12]. Also, the mean signal in test [13] was 241 (inactive). For the same molecule, the luciferase signal in [14] is 52 AU (inactive). In addition, in test [19], the z-score is 0.925 (inactive). The log fold change Tl+ flux in test [15] is -0.0312 (inactive); in test [16], 0.0365 (inactive); in test [17], -0.0126 (inactive); in test [18] it was 0.0135 (inactive).

`O=C(O)CCCc1ccccc1`: the fluorescence ratio in [9] was 0.99 (inactive); in [12], 0.92 (inactive). Moreover, the inhibition in test [10] is -2.27% (inactive); in test [11], 1.05% (inactive); in test [20] (BGB IC20 combo, at 0.005 µM), -2.57%; in test [20] (BGB IC40 combo, at 0.005 µM), -13.4%; in test [20] (BGB IC40 combo, at 0.05 µM), 6.23%; in test [20] (at 0.5 µM) it was -32.1% (inactive). In addition, the inhibition was 3.61% in [20] (cisplatin combo, at 0.05 µM); -38.8% in test [20] (cisplatin combo, at 0.5 µM); -20.8% in test [20] (cisplatin combo, at 5 µM); -6.76% in test [20] (setting [21]). Besides, the mean signal in [13] was 232 (inactive). The z-score in test [19] was -0.305 (inactive) and -0.05 (inactive) and 0.3 (inactive). For the same molecule, the log fold change Tl+ flux in test [15] was 0.0568 (inactive); in test [16] it was -0.0698 (inactive); in test [17], 0.032 (inactive); in test [18], 0.0104 (inactive).
